Assay results: PubChem BioAssay (NCATS)
Records with an inconclusive call do not appear. Activity calls are given as the source filed them. Calls follow the shape of the dose curve; as a rule, active = well fitted cell-killing curve with a large enough effect; inconclusive = small, poorly fitted or top-dose-only effect, or effect the other way; inactive = no such curve, though single readings can be large or run the other way.

Experiment: Quantitative High-Throughput drug screen in 47 multiple myeloma cell lines against the NCATS MIPE library collection: KMS26_JCRB cell viability assay (AID 1918975); also: nearly all actives have a fitted effect of over 45% in size
Conditions: KMS26 myeloma cells viability, CellTiter-Glo ATP, 48 h; series mostly up to 45.8 µM
Excerpt: PI: Beverly A. Mock Ph.D.
Laboratory of Cancer Biology and Genetics,
Center for Cancer Research, National Cancer Institute,
National Institute of Health, Bethesda, Maryland
Drug resistance and disease progression are common in multiple myeloma (MM) patients, underscoring the need for new therapeutic combinations. […] We hypothesized that effective combinations would reduce MYC expression and enhance p16 activity. […] These preclinical data identify potentially useful drug combinations for evaluation in drug-resistant MM and reveal potential mechanisms of combined drug sensitivity.
Described herein is the primary MIPE qHTS used to cherrypick compounds. Validated compounds were then further tested for potential synergistic activiy.
[1] Peat TJ, Gaikwad SM, Dubois W, Gyabaah-Kessie N, Zhang S, Gorjifard S, Phyo Z, Andres M, Hughitt VK, Simpson RM, Miller MA, Girvin AT, Taylor A, Williams D, D'Antonio N, Zhang Y, Rajagopalan A, Flietner E, Wilson K, Zhang X, Shinn P, Klumpp-Thomas C, McKnight C, Itkin Z, Chen L, Kazandijian D, Zhang J, Michalowski AM, Simmons JK, Keats J, Thomas CJ, Mock BA. Drug combinations identified by high-throughput screening promote cell cycle transition and upregulate Smad pathways in myeloma. Cancer Lett. 2023 Aug 1;568:216284. doi: 10.1016/j.canlet.2023.216284. Epub 2023 Jun 24. PMID: 37356470; PMCID: PMC10408729.
SEQUENCE No. (e.g., 1, 2, 3, etc.); […] (e.g., Cells, Incubation, Reagent, etc.); VALUE and DESCRIPTION.
1; Cells; 5 uL; white, solid bottom 1536-well Greiner assay plate.
2; Compounds; 23 nL; Kalypsis pin tool (Wako USA) equipped with a 1536-well pin head to transfer to the assay plates.
3; Incubation; 48 hours; 37C incubation.
4; Reagent;5uL; CellTiter Glo (Promega).
5; Detector; 425V; Luminescence; Viewlux PerkinElmer.
NOTES (numbers refer to Sequence numbers above)
1. The cell-based screening methods employed in this study were like those previously published. Briefly, the corresponding myeloma cell lines were screened in 1,536-well plates with 500 cells, 5-uL per well for inhibition of cell viability (assessed by measuring ATP levels with CellTiterGlo).
2. NCATS MIPE 4.0 library of approved and investigational drugs were added using the Kalypsis pin tool. Wells treated with DMSO only for 100% viability and media only wells for 0% viability were used as controls.
3. The assay plates were covered and incubated for 48 hours in a 37C, 5% CO2 incubator with controlled humidity.
4. After 48 hours, CellTilter-GloTM luminescent substrate mix (Promega) reagent was added to the assay plate and plates we incubated for 5 min at room temperature.
5. Signal was measured as median relative luminescence units on a ViewLux (PerkinElmer) multiplate reader.
[1] Heske CM, Davis MI, Baumgart JT, Wilson K, Gormally MV, Chen L, Zhang X, Ceribelli M, Duveau DY, Guha R, Ferrer M, Arnaldez FI, Ji J, Tran HL, Zhang Y, Mendoza A, Helman LJ, Thomas CJ. Matrix Screen Identifies Synergistic Combination of PARP Inhibitors and Nicotinamide Phosphoribosyltransferase (NAMPT) Inhibitors in Ewing Sarcoma. Clin Cancer Res. 2017 Dec 1;23(23):7301-7311. doi: 10.1158/1078-0432.CCR-17-1121. Epub 2017 Sep 12. PMID: 28899971; PMCID: PMC6636827.
Potency is read from the fitted curve at half-maximal effect.

| SMILES | Potency |
| --- | --- |
| O=c1ccn([C@@H]2O[C@H](CO)[C@H](O)[C@@H]2F)c(=O)[nH]1 | inactive |
| COc1cc2c(cc1O)CCC1C2CC[C@@]2(C)C1CC[C@@H]2O (stereo not given in full) | 3720 nM (active) |
| CC[C@H]1OC(=O)[C@H](C)[C@@H](O[C@H]2C[C@@](C)(OC)[C@@H](O)[C@H](C)O2)[C@H](C)[C@@H](O[C@@H]2O[C@H](C)C[C@H](N(C)C)[C@@H]2O)[C@](C)(OC)C[C@@H](C)C(=O)[C@H](C)[C@@H](O)[C@]1(C)O | inactive |
| C=CC1=C(C(=O)O)N2C(=O)[C@@H](NC(=O)C(=NO)c3csc(N)n3)[C@H]2SC1 | inactive |
| CN(C)c1ccc2cc(C(=O)N[C@@H](CCCN=C(N)CCl)C(=O)NCc3ccccc3)ccc2c1 | 6620 nM (active) |
| CCN(CC)CCNC(=O)c1c(C)[nH]c(C=C2C(=O)Nc3ccc(F)cc32)c1C | 17100 nM (active) |
| CC(=O)N[C@@H]1[C@H](O[C@@H]2c3ccc(c(Cl)c3)Oc3cc4cc(c3O[C@H]3O[C@H](CO)[C@@H](O)[C@H](O)[C@H]3NC(=O)CCCCCCCC(C)C)Oc3ccc(cc3Cl)C[C@H]3NC(=O)[C@H](N)c5ccc(O)c(c5)Oc5cc(O)cc(c5)[C@H](NC3=O)C(=O)N[C@H]4C(=O)N[C@H]3C(=O)N[C@@H]2C(=O)N[C@@H](C(=O)O)c2cc(O)cc(O[C@H]4O[C@H](CO)[C@@H](O)[C@H](O)[C@H]4O)c2-c2cc3ccc2O)O[C@H](CO)[C@@H](O)[C@@H]1O | inactive |
| COc1cc2c(Nc3ccc(Cl)c(Cl)c3F)ncnc2cc1OCC1C[C@@H]2CN(C)C[C@H]2C1 | 2350 nM (active) |
| CCCCC(=O)O[C@]1(C(=O)CO)[C@@H](C)C[C@H]2[C@@H]3CCC4=CC(=O)C=C[C@]4(C)[C@@]3(F)[C@@H](O)C[C@@]21C | inactive |
| CCc1cnn2c(NCc3ccc[n+]([O-])c3)cc(N3CCCC[C@@H]3CCO)nc12 | 18.7 nM (active) |
| C[C@@]12C(=O)OC(=O)[C@@]1(C)C1CCC2O1 | 2090 nM (active) |
| Cn1cc(C=CC(=O)c2cccc(F)c2)cc1C=CC(=O)NO | 16600 nM (active) |
| Cc1nc(NC(=O)N2CCC[C@@H]2C(N)=O)sc1-c1ccnc(C(C)(C)C(F)(F)F)c1 | 4180 nM (active) |
| CCCNC(=O)[C@H]1O[C@H]1C(=O)N[C@H](C(=O)N1CCC[C@@H]1C(=O)OC)C(C)CC (stereo not given in full) | 11800 nM (active) |
| N#Cc1c(C2CCNCC2)cc(-c2c(O)cccc2OCC2CC2)nc1N | 18700 nM (active) |
| COc1cc(C[C@@H](CO)[C@H](CO)Cc2ccc(O)c(OC)c2)ccc1O | 1320 nM (active) |
| COC1=C2C[C@@H](C)C[C@H](OC)[C@@H](O)[C@@H](C)C=C(C)[C@H](OC(N)=O)[C@@H](OC)C=CC=C(C)C(=O)NC(=CC1=O)C2=O | 52.6 nM (active) |
| C[C@H](NCc1ccc2c(c1)nc(NC(=O)c1ccc(-c3cn[nH]c3)s1)n2CCc1ccccc1)C(C)(C)C | 1870 nM (active) |
| C=Cc1c(C)c2cc3nc(cc4[nH]c(cc5nc(cc1[nH]2)C(C)=C5CCC(=O)O)c(CCC(=O)OC)c4C)[C@@]1(C)C3=CC=C(C(=O)OC)[C@H]1C(=O)OC | 743 nM (active) |
| C[C@@H](Oc1ccc2[nH]nc(C=Cc3cnn(CCO)c3)c2c1)c1c(Cl)cncc1Cl | 8330 nM (active) |

| SMILES | Potency |
| --- | --- |
| CC(=O)O[C@]1(C(C)=O)CC[C@H]2[C@@H]3C=C(C)C4=CC(=O)CC[C@]4(C)[C@@H]3CC[C@@]21C | inactive |
| OCCNC1CCCc2c1[nH]c1ccc(-c3ccccc3)cc21 (stereo not given) | 20900 nM (active) |
| N#Cc1cc(NC(=O)Nc2nnc(-c3ccncc3)s2)ccc1-c1cn[nH]c1 | inactive |
| CN(C)CCN1C(=O)c2cccc3cc(N)cc(c23)C1=O | 20900 nM (active) |
| Cc1ccc2nc(NCCN)c3ncc(C)n3c2c1 | 2640 nM (active) |
| CC(Oc1ccc(O)cc1)(P(=O)(O)O)P(=O)(O)O | inactive |
| N=c1ccn2c(n1)O[C@H]1[C@@H](O)[C@@H](CO)O[C@H]12 | inactive |
| N#Cc1ccc(COC[C@H]2O[C@@H](n3c(NCc4ccc(Cl)c(Cl)c4)nc4c(N)ncnc43)[C@@H](O)[C@@H]2O)cc1 | 2350 nM (active) |
| Cc1ncc(-c2ccnc(Nc3ccc(S(C)(=O)=O)cc3)n2)n1C(C)C | 2640 nM (active) |
| CCOC(=O)N1CCN([N+]([O-])=NOc2ccc([N+](=O)[O-])cc2[N+](=O)[O-])CC1 | 833 nM (active) |
| CC(C)(O)Cn1c(NC(=O)c2ccc(-c3cn[nH]c3)s2)nc2cc(CN3CCOCC3)ccc21 | 2090 nM (active) |
| COc1ccc(S(=O)(=O)Nc2cccnc2Nc2ccc(O)cc2)cc1 | 2640 nM (active) |
| COc1cc(C)c(C=CC(C)=CC=CC(C)=CC(=O)O)c(C)c1C | inactive |
| CN1C(C(=O)Nc2ccccn2)=C(O)c2sc(Cl)cc2S1(=O)=O | 14800 nM (active) |
| CNC(=O)c1cccc(-c2ccc3c(N4CCOC[C@H]4C)nc(N4CCOC[C@H]4C)nc3n2)c1 | 1180 nM (active) |
| CCC(C=C[C@@H]1OC(=O)C=C[C@H]1C)=C[C@H](C)CC=CC(C)=C[C@@H](C)C(=O)[C@@H](C)[C@H](O)[C@@H](C)CC(C)=CC(=O)O | 31.1 nM (active) |
| Cc1cnc(Nc2ccc(CN3CCOCC3)cc2)nc1Nc1cccc(S(=O)(=O)NC(C)(C)C)c1 | 13200 nM (active) |
| COc1cccc2c1C(=O)c1c(O)c3c(c(O)c1C2=O)C[C@@](O)(C(=O)CO)C[C@@H]3O[C@H]1C[C@H](N)[C@@H](O)[C@H](C)O1 | 1480 nM (active) |
| CCOc1cc2ncc(C#N)c(Nc3ccc(OCc4ccccn4)c(Cl)c3)c2cc1NC(=O)C=CCN(C)C | 18700 nM (active) |
| Nc1ccn(C[C@@H](CO)OCP(=O)(O)O)c(=O)n1 | inactive |
